This is part of a sample that, as a whole, favours compounds with a hit. Of some 83,000 tested, about 20% had one in any assay.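 Each cell line was grown in a 96-well plate and treated with one concentration of compound for 48 hours. Values below 10 were considered active.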 Activity calls are given as the source filed them.

The test system of the assay is HL-60(TB) leukemia. As to the kind of experiment: NCI-60 one-dose screen, 48 h (100 = growth as untreated, 0 = no growth, -100 = all killed). The note with it: 10 µM unless noted.
On to `CCCc1n(Cc2ccc3ccccc3c2)c2ccccc2[n+]1Cc1ccc2ccccc2c1`, for which the growth was -64.2% (active). Under `CC(=O)C(=Cc1ccc(C=C(C(C)=O)C(C)=O)cc1)C(C)=O` stands 7.08% (active).

In the case of `Clc1cccc(Cl)c1Cn1c(-c2cncs2)nc2ccccc21`, the growth was 56.6% (inactive).

For `NCC(=O)NC(CC(=O)O)C(=O)O` (stereo not given), the growth is 90.7% (inactive). Regarding `Cc1ccc(/C=C(/C#N)n2nnc3cccc(F)c32)cc1`, the growth is -18.2% (active).

`O=C(Nc1ccc2ncsc2c1)c1csc(Nc2ccc3[nH]ncc3c2)n1`: the growth was 9.68% (active). The same measure for `CC(=O)O[C@H]1CC[C@@]2(C)[C@@H](CC[C@@H]3[C@@H]2CC[C@@]2(C)[C@H]3CC[C@]2(O)C(C)=O)C1`: 93.5% (inactive); for `CC1CN(C2CCCCC2)C(=O)NC1=O` (stereo not given): 75.8% (inactive). With `COc1cc2c(cc1OCCCCCOc1ccc(-n3c(C)nc4ccccc4c3=O)cc1)N=C[C@@H]1CCCN1C2=O`, the growth is -33.8% (active).

In the case of `Cc1ccc(-c2nc(N3CCN(C(=O)c4ccc(OC(F)(F)F)cc4)CC3)c3ccccc3n2)cc1`, the growth was 97.5% (inactive). Turning to `NS(=O)(=O)Oc1ccc(NC(=O)C2CCCCCC2)cc1`, the growth was 99.2% (inactive).

As to `COc1cc2nccc(Oc3ccc(NC(=O)C4(C(=O)Nc5ccc(F)cc5)CC4)cc3)c2cc1OC`, the growth is 8.85% (active). The same measure for `NNc1cccc([N+](=O)[O-])c1`: 6.4% (active).

For `O=C1Nc2ccc(Br)cc2C1=N/C=c1\[nH]c(=O)/c(=C/c2ccc(Cl)cc2)s1`, the growth is 100% (inactive).

For the compound `O=C(COc1ccc(-c2nc3cc(Cl)c(Cl)cc3[nH]2)cc1)N=Nc1c(O)[nH]c2ccccc12`, the growth was 68.5% (inactive). For `CSc1nc2sc3cccc(Cl)c3n2c(=N)c1C#N`, the growth was 91.8% (inactive). In the case of `C=C(CNCCc1ccc(O)cc1)[C@@H]1CC[C@]2(COC3CCCCO3)CC[C@]3(C)[C@H](CC[C@@H]4[C@@]5(C)CCC(NCCO)C(C)(C)[C@@H]5CC[C@]43C)[C@@H]12` (stereo not given in full), the growth is -59.5% (active). `CCOC(=O)/C(C#N)=C1/C(=O)Nc2ccccc21`: the growth was 149% (inactive). As for `CCN=Cc1c(O)c(O)c(C(C)C)c2cc(C)c(-c3c(C)cc4c(C(C)C)c(O)c(O)c(C=NCC)c4c3O)c(O)c12`, the growth was 27.3% (inactive).

`O=C(Nc1ccc(N2CCNCC2)cn1)c1[nH]ncc1Nc1ncnc2sc3c(c12)CCC3`: the growth is 74% (inactive).

In the case of `COc1ccccc1CNCCCN1C(=O)c2ccc3c4c(ccc(c24)C1=O)C(=O)N(CCCNCCCN)C3=O`, the growth is -42.3% (active). Consider `COc1ccc(C(=O)C(C)C)c2ccccc12`, for which the growth was 78.9% (inactive). `CCOC(=O)N/N=C\C(C)=N\NC(=O)OCC`: the growth is 92.9% (inactive). The same measure for `CC1CCN(Cc2ccc(NC(=O)c3cc4ccc5cccnc5c4[nH]3)cc2)CC1`: 11.5% (inactive); for `CCOc1cc2c(cc1OCC)C(c1cc(OC)c(O)cc1Cl)NCC2` (stereo not given): 91.7% (inactive); for `O=c1oc2ccc(Br)cc2c(=O)n1-c1ccc(Cl)cc1F`: -32.8% (active).

Turning to `C[C@@H]1C(=O)N(C[C@H](Cc2ccccc2)N(Cc2ccccc2)Cc2ccccc2)[C@]1(Cc1ccccc1)C(=O)OC(C)(C)C`, the growth is 62.9% (inactive). Turning to `COc1ccc2nc(/C=C/c3ccc(N(C)C)cc3)sc2c1`, the growth was 51.1% (inactive).

Consider `CCOC(=O)c1c(Cl)c2c(n1Cc1ccccc1)-c1oncc1CCC2`, for which the growth was 25.7% (inactive). For the compound `Cc1nc(-n2[nH]c(=O)ccc2=O)sc1N=Nc1ccccc1`, the growth is 98% (inactive). In the case of `O=C(Nc1ccc(CO)cc1)c1ccccc1Nc1ccnc(C(F)(F)F)c1`, the growth is 98.3% (inactive). As to `NC(=O)c1cccc(N2Cc3ccccc3OC3=C2C(=O)c2c(O)ccc(O)c2C3=O)c1`, the growth is -46.3% (active).

For the compound `CN(C)CCN(C)CC(C)(C)C(=O)/C=C/c1ccc(Cl)cc1`, the growth was 0.343% (active). The same measure for `Fc1cc(-c2cnc3nonc3n2)c(Cl)cc1Cl`: -20.2% (active); for `CN(C)CCCn1c2c(c3ccncc3c1=O)C(=O)c1ccccc1-2`: -19.8% (active); for `COc1cnc2c(c1)C(=O)c1c-2n(CCCN2CCCC2)c(=O)c2cc(F)ccc12`: -28.7% (active). As for `N=C(N)c1ccc(-c2ccc(-c3cc(Cl)cc(Cl)c3)s2)cc1`, the growth is -57.6% (active).

In the case of `O=C(CCCCCCN1CC(=O)N2[C@@H](c3ccc(Cl)c(Cl)c3)c3[nH]c4ccccc4c3C[C@H]2C1=O)NO`, the growth was -11.8% (active). The same measure for `O=C(CSc1nnc(Cc2ccccc2Nc2c(Cl)cccc2Cl)n1-c1ccccc1)N1N=C(c2ccc3ccccc3c2)CC1c1ccc(Cl)cc1` (stereo not given): 98% (inactive); for `Cc1ccc(/C=C2\C(=O)N(C)c3ccc(S(=O)(=O)Nc4ccc(C(C)(C)C)cc4)cc32)s1`: 93.1% (inactive).
